Source: PubChem BioAssay (NMMLSC)
AGP1-GFP MLPCN = modulators of AGP1-GFP expression in yeast TOR pathway, primary screen, cell-based, multiplex flow cytometry, S. cerevisiae, MLPCN library; 3 h; GFP as percent of DMSO wells; GFP response vs DMSO, % at 10 µM; 0.02% of 320,000 active; AID 2066, 2009;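 active = GFP response relative to DMSO above a set limit, near screen average plus 3 SD, cut at about 150% in these data; inconclusive = fewer than 70 cells counted for the yeast strain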;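 also: median GFP channel fluorescence of the gated AGP1 strain per well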
MEP2-GFP yeast = modulators of MEP2-GFP levels in yeast, primary screen, S. cerevisiae, multiplex flow cytometry, MLPCN library | S. cerevisiae MEP2-GFP strain, 3 h; 100% = DMSO control level | GFP response vs DMSO, % at 10 µM | 0.51% of 330,000 active;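 active = GFP response versus DMSO above a set limit, roughly screen mean plus 3 SD, cut at about 180% in these data; inconclusive = fewer than 70 cells counted for a yeast strain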;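 also: median GFP fluorescence of the barcode-gated MEP2-GFP cells per well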
RPL19A-GFP yeast = RPL19A-GFP expression modulators in yeast, primary screen, cell-based, S. cerevisiae, multiplex flow cytometry, MLPCN; 0.3% of 330,000 active; AID 2025, 2009; S. cerevisiae RPL19A-GFP strain, 3 h; hits give low values; percent response vs DMSO, % at 10 µM;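 active = percent response vs DMSO below 50%; inconclusive = fewer than 70 events counted for the yeast strain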;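 also: median channel GFP fluorescence of the barcoded RPL19A-GFP strain; ratio of sample median GFP to plate DMSO average so 100% = DMSO; lower means less RPL19A-GFP as with rapamycin TOR inhibition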
LAP4 TOR yeast = modulators of LAP4-GFP expression in yeast, primary screen, S. cerevisiae, multiplex flow cytometry, MLPCN library; 3 h; median GFP as percent of DMSO wells; GFP response vs DMSO, % at 10 µM; 0.34% of 320,000 active;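 active = GFP response vs DMSO above a set limit, about the screen mean plus 3 SD, cut at about 150% in these data; inconclusive = under 70 cell events counted for the yeast strain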
CIT2-GFP yeast = modulators of CIT2-GFP expression in yeast, primary screen, S. cerevisiae, GFP fusion, multiplex flow cytometry, MLPCN library; S. cerevisiae CIT2-GFP strain, 3 h; 100 means same as DMSO wells; GFP response vs DMSO, % at 10 µM; 0.065% of 320,000 active;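 active = GFP response relative to DMSO above a set limit, near the screen mean plus 3 SD, cut at about 150% in these data; inconclusive = Fewer than 70 cells measured for a yeast strain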;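 also: ratio of well median GFP fluorescence to mean of DMSO wells on the plate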
LAP4-GFP pick2 = LAP4-GFP expression modulators in yeast, confirmation, cell-based, second cherry pick, flow cytometry; shares compounds with LAP4 TOR yeast; S. cerevisiae LAP4-GFP strain, 3 h; GFP response vs DMSO, % at 10 µM; 20% of 590 active;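 active = GFP signal as percent of the solvent control above about 150%, meaning raised reporter expression, limit read from the data; inconclusive = fewer than 70 cells counted in the well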;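 also: ratio of well median GFP fluorescence to plate DMSO mean so 100% = DMSO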
MEP2-GFP pick2 = modulators of MEP2-GFP levels in yeast, confirmation, S. cerevisiae, flow cytometry GFP, second cherry picks. 10% of 590 active. GFP response vs DMSO, % at 10 µM. shares compounds with LAP4 TOR yeast. S. cerevisiae MEP2-GFP strain, 3 h;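 active = GFP signal above 150% of the solvent control wells, that is a rise of more than half; inconclusive = fewer than 70 yeast cells counted in the well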;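 also: median channel GFP fluorescence of all gated yeast cells per well; ratio of median GFP to plate DMSO average so 100% = DMSO level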
RPL19A-GFP pick2 = RPL19A-GFP modulators in TOR pathway yeast, confirmation, cell-based, S. cerevisiae, flow cytometry, second cherry pick; shares compounds with LAP4 TOR yeast; S. cerevisiae RPL19A-GFP strain, 3 h; hits give low values; 100% means same as DMSO wells; GFP response vs DMSO, % at 10 µM; 3% of 590 active; AID 2623, 2010;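 active = under 65% GFP response relative to DMSO; inconclusive = yeast strain with under 70 measured events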;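 also: median GFP channel fluorescence per well over the all cells gate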
CIT2-GFP pick2 = modulators of CIT2-GFP expression in yeast, confirmation, flow cytometry, second cherry pick, single plex; 8% of 590 active; AID 2624, 2010; shares compounds with LAP4 TOR yeast; GFP response vs DMSO, % at 10 µM; S. cerevisiae CIT2-GFP strain, 3 h; DMSO control wells read 100%;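 active = GFP response vs DMSO above about 150%, limit read from the data; inconclusive = fewer than 70 events counted for a yeast strain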;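 also: median green fluorescence per well over all gated yeast cells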
AGP1-GFP pick2 = AGP1-GFP expression modulators, hit retest, confirmation, cell-based, flow cytometry, S. cerevisiae, cherry pick set 2. shares compounds with LAP4 TOR yeast. S. cerevisiae AGP1-GFP strain, 3 h. percent response vs DMSO, % at 10 µM. 590 tested, under 10 active. AID 2643, 2010;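 active = over 150 percent of DMSO response; inconclusive = yeast strain measured with under 70 events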;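 also: median GFP channel fluorescence over all cells without mother daughter split; sample median GFP divided by mean DMSO control so 100% equals DMSO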
s288c autofluor = compound autofluorescence in yeast s288c, dose response, artefact control for yeast TOR pathway GFP screen, s288c strain | 610 tested, under 10 active | fluorescence change (kMESF span) at 33 µM | S. cerevisiae s288c, 520 nm autofluorescence, flow cytometry, 3 h; hits give high values; zero means same as solvent-only cells | shares compounds with LAP4 TOR yeast;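 active = fluorescence span over the dose series, or activity score, above about 33, limit read from the data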
s288c autofl DR = autofluorescence of compounds in yeast s288c, dose response, artefact control for yeast TOR pathway GFP screen, primary hits, KU SAR, s288c parental. shares compounds with LAP4 TOR yeast. S. cerevisiae s288c parental, compound autofluorescence, flow cytometry, 3 h. fluorescence change (span) at 33 µM. 110 tested, under 10 active;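 active = fluorescence change span, or the activity score built from it, above 25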
TORC1 bypass = wild-type yeast growth inhibition sparing TORC1 bypass cells, mechanism study for yeast TOR pathway GFP screen, BY4741 wild type, TORC1 bypass strain | shares compounds with LAP4 TOR yeast | S. cerevisiae BY4741 spot growth rating, 48-72 h; hits give low values | growth rating (0-3) at 30 µM | 120 tested, under 10 active;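 active = growth rating at most 1 for wild type yeast while the TORC1 bypass strain still grows fully, rated 3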
Starred values were filed as active, the others as inactive; ? = inconclusive; · = no result given; [ ] = dose if it differs, or a comment. Hits are enriched below; roughly 0.89% of the tested compounds scored in any of these assays.

SMILES	AGP1-GFP MLPCN	MEP2-GFP yeast	RPL19A-GFP yeast	LAP4 TOR yeast	CIT2-GFP yeast	s288c autofluor	others
CCN(CC)CCCC(C)N=C(c1ccccc1)c1c(O)n(C)c(=O)n(C)c1=O (configuration not stated)	104	103	102	107	110	·
Cc1nn(Cc2ccccc2Cl)c(C)c1C(=O)OCC(=O)NC1CCS(=O)(=O)C1 (configuration not stated)	101	101	102	103	96	·
Cc1ccc(N2C(=O)NC(=O)/C(=C/c3cnc(-c4ccccc4)nc3)C2=O)cc1C	100	95	97	93	90	·
CCCCCn1c(=O)c(C(=O)Nc2nc3ccccc3[nH]2)c(O)c2ccccc21	103	98	98	111	89	0.1	LAP4-GFP pick2=98;MEP2-GFP pick2=97;RPL19A-GFP pick2=100;CIT2-GFP pick2=104;AGP1-GFP pick2=97
O=C(c1ccccc1)c1ccc(N=Nc2c(O)[nH]c(=O)[nH]c2=O)cc1	12	227*[may fluoresce violet]	100	75	?	·
Clc1ccc2sc(C3CCNCC3)nc2c1	100	106	99	100	103	·
CCN(CC)CCC(=O)O[C@H]1CC[C@]2(C)C3CC[C@@]4(C)C(CC[C@]4(C)O)C3CC[C@H]2C1 (some centres not stated)	112	92	81	177*	90	·	LAP4-GFP pick2=100;MEP2-GFP pick2=103;RPL19A-GFP pick2=101;CIT2-GFP pick2=100;AGP1-GFP pick2=96
O=C1NC(=O)N(CCc2ccc(F)cc2)C(=O)/C1=C/c1cccs1	86	100	88	172*	73	0
CN(C)c1ccc(/C=C/C=C/c2sc3ccccc3[n+]2C)cc1	106	105	82	135	110	·
Cc1c(C(=O)C(=O)N2CCOCC2)c2ccccc2n1Cc1ccccc1	110	107	109	95	122	·
CC/C(=N\Nc1ccccc1)c1c(O)n(-c2ccccc2)c(=O)[nH]c1=O	107	111	105	102	107	·
Cc1cc(C=C2C(=O)N(C)C(=S)N(C)C2=O)c(C)n1-c1ccncc1	105	108	84	157*	59	·
CC[n+]1c(/C=C/C=C/c2ccc(N(C)C)cc2)sc2ccccc21	106	103	?	366*[may fluoresce red]	103	·
O=C1NC(=O)N(c2cccc(Cl)c2)C(=O)/C1=C\c1ccc(Sc2nc3ccccc3[nH]2)o1	100	98	98	83	106	·
O=C1NC(=O)N(Cc2ccco2)C(=O)/C1=C/c1ccc(-c2cccc([N+](=O)[O-])c2)o1	73	84	100	169*	77	0.71
C[C@@H]1C[C@@H]([C@H](O)CC2CC(=O)NC(=O)C2)C(=O)[C@@H](C)C1	41	96	49*	89	50	0.7	LAP4-GFP pick2=126;MEP2-GFP pick2=157*;RPL19A-GFP pick2=75;CIT2-GFP pick2=93;AGP1-GFP pick2=73;s288c autofl DR=0.41;TORC1 bypass=0
CN1[C@@H]2CC[C@H]1CC(OC(=O)C1C=Nc3ccccc31)C2 (some centres not stated)	110	177*	82	186*	106	·
O=C1NC(=O)N(CCC2=CCCCC2)C(=O)/C1=C\c1cccs1	83	85	94	123	76	·
COc1ccc(OC)c(NC2=NCCS2)c1	99	100	106	95	102	·
CC1=CC(=C2C(=O)NC(=S)NC2=O)C=C(C(F)(F)F)N1C	101	97	99	87	·	·
O=C1NC(=O)N(c2ccccc2)C(=O)/C1=C/c1ccc(Sc2ccccc2)o1	73	88	78	170*	75	0.91
C[N+]1(CC2COC(c3ccco3)O2)CCCCC1 (configuration not stated)	17	249*[may fluoresce violet]	58	62	?	·
CN1C2CCC1CC(OC(=O)c1ccc([N+](=O)[O-])cc1)C2 (configuration not stated)	108	107	102	97	100	·
O=C(O)c1cc[c]([Hg][Cl])cc1	90	129	62	255*	115	0.81	LAP4-GFP pick2=190*;MEP2-GFP pick2=193*;RPL19A-GFP pick2=81;CIT2-GFP pick2=100;AGP1-GFP pick2=73
C[C@]12CCC3C(CC[C@H]4C[C@@H](O)CC[C@]34C)C1CC[C@@]2(O)C(F)(F)F (some centres not stated)	95	90	97	94	95	·
O=C1NC(=S)NC(=O)C1=Cc1ccc2c(c1)CCN2CCCCl	81	88	95	245*	75	1.8
COC(=O)C(O)(c1ccc(NC(=O)NC2CCCCC2)cc1)C(F)(F)F (configuration not stated)	96	93	104	85	98	·
C=CCN1C(=O)/C(=C/c2cccs2)C(=O)NC1=S	72	81	79	204*	49	-1.1	LAP4-GFP pick2=112;MEP2-GFP pick2=136;RPL19A-GFP pick2=68;CIT2-GFP pick2=69;AGP1-GFP pick2=61
